TIM10 inh: growth inhibitors of TIM10 yeast strain | S. cerevisiae TIM10 strain growth, BacTiter-Glo luminescence, 24 h | inhibition, % at 10 µM | hit rate 1.4% among 330,000;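 active = inhibition of 40% or more at the single tested concentration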;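 also: wild-type TIM10 isogenic control strain grown at permissive 25 °C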
tim10-1 inh: tim10-1 yeast growth inhibition | S. cerevisiae tim10-1 ts strain growth, BacTiter-Glo, 24 h | inhibition, % at 20 µM | hit rate 2.2% among 330,000 | AID 463190;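 active = inhibition of at least 40%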;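 also: mutant grown at 25 °C; 0% = DMSO wells with yeast and 100% = wells holding no yeast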
PfHsp90 yeast 2: inhibits growth of yeast expressing Plasmodium falciparum Hsp90; S. cerevisiae expressing PfHsp90, BacTiter-Glo ATP, 48 h; yeast lacking PDR1 and PDR3 efflux regulators; hit rate 0.32% among 310,000; inhibition, % at 9.4 µM;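 active = every replicate shows inhibition above about 80%, whatever the replicate mean, limit read from the data; inconclusive = mean inhibition reaches the set limit but some replicate falls short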;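 also: 0% = DMSO neutral controls and 100% = 20 µM radicicol positive controls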
NALP1 yeast inh: NALP1 inhibition; S. cerevisiae NALP1/ASC/caspase-1 growth, X-gal OD620, 72 h; inhibition, % at 10 µM; hit rate 0.61% among 280,000; AID 2071; in the data active = inhibition mostly above about 24%, no sharp cut-off; inactive = mostly below about 32%
tim23-1 inh: tim23-1 yeast growth inhibition; hit rate 1.3% among 330,000; inhibition, % at 20 µM; S. cerevisiae tim23-1 growth, BacTiter-Glo luminescence, 24 h;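 active = growth inhibition of the mutant yeast at or above 50%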;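 also: temperature-sensitive mutant grown at 25 °C; plate controls were DMSO-treated mutant yeast for no effect and medium wells lacking yeast for full effect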
SKKanGAS inh: SKKanGAS growth inhibition | S. pyogenes SKKanGAS, kanamycin growth, BacTiter-Glo, 6 h | AID 1662 | inhibition, % at 7.5 µM | hit rate 1.3% among 300,000;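 active = mean replicate score, as percent of positive control median, at least 50; inconclusive = mean below 50 but one replicate at or above 50; inactive = mean and every replicate below 50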;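 also: strain carries kanamycin resistance gene driven by streptokinase promoter and grows in 40 µg/ml kanamycin; loss of luminescence reflects streptokinase promoter inhibition or plain growth inhibition; 0% = median of DMSO wells and 100% = positive control at its reference dose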
tim23-1 confirm: tim23-1 yeast growth inhibition, confirmed; hit rate 83% among 4,400; S. cerevisiae tim23-1 growth, BacTiter-Glo luminescence, 24 h; inhibition, % at 20 µM; AID 463218; shares compounds with tim23-1 inh;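 active = inhibition above about 39% in either of two replicate wells at 20 µM, limit read from the data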;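 also: temperature-sensitive tim23-1 mutant grown at 25 °C; 0% = DMSO wells with yeast and 100% = medium wells without yeast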
An asterisk follows results filed as active; ? = inconclusive; nt = no result given. Hits are enriched below; roughly 4.8% of the tested compounds scored in any of these assays.

SMILES | TIM10 inh | tim10-1 inh | PfHsp90 yeast 2 | NALP1 yeast inh | tim23-1 inh | SKKanGAS inh | tim23-1 confirm
O=c1cc(-c2ccc(F)cc2)[nH][nH]1 | -5 | 8 | -5 | 20 | 1 | -11 | nt
Cc1ccc(-c2nc3c(c(=O)c4ccccc4n3C)c(=O)n2Cc2ccco2)cc1 | 30 | 6 | 6 | 20 | 53* | 28 | 46*
O=C(O)c1cc(/C=C/c2ccc(N3CCOCC3)cc2)nc2ccccc12 | 17 | 32 | nt | -25 | 52* | nt | 41*
O=S(=O)(c1ccc(Cl)cc1)N1CCN=C1SCc1cccc(Cl)c1 | -23 | 22 | -9 | 19 | 12 | -14 | nt
Cc1ccn2cc(-c3ccc(NC(=O)c4ccco4)cc3)nc2c1 | 32 | -37 | 16 | 46* | 56* | -6 | 48*
CCc1ccc2c(Cl)c(C(=O)N/N=C/c3c[nH]c4ccccc34)sc2c1 | 20 | 9 | 4 | 5 | 52* | 69* | 39*
CCCCN(C(=O)c1ccc2c(c1)OCO2)c1c(N)n(CCCC)c(=O)[nH]c1=O | 10 | 19 | nt | nt | 52* | 1 | 53*
Cc1ccc(-c2nc3ccc(Cl)cc3c(=O)n2O)cc1 | 38 | 8 | 15 | 13 | 63* | 70* | 55*
CCSc1nc(-c2ccco2)ccc1C#N | 16 | 11 | 16 | 14 | 7 | -4 | nt
CCOC(=O)c1[nH]c2ccccc2c1NC(=S)Nc1cccc(C)c1C | 12 | 17 | 11 | 14 | 12 | -1 | nt
NC(=S)N/N=C/c1coc2ccc(Br)cc2c1=O | 34 | 18 | -6 | nt | 78* | 1 | 75*
COc1ccc(-c2csc(NC(=O)c3ccccc3Br)c2C(=O)O)cc1 | 18 | 16 | 34 | 11 | 64* | 27 | 73*
COc1ccc(/C=N/NC(=O)c2cccs2)c2ccccc12 | 27 | -5 | 3 | nt | 56* | -11 | 51*
C/C(=N/NC(=O)c1ccc2c(c1)OCO2)c1ccc(NC(=O)c2ccc(F)cc2)cc1 | -29 | -11 | 18 | 10 | -11 | nt | nt
CSc1ccc2c(c1)C(N1CCN(C)CC1)Cc1ccc(F)cc1S2 (stereo unspecified) | 21 | 14 | nt | nt | -73 | 21 | nt
CCOc1ccccc1/C=C(\C#N)C(=O)NC1CC1 | 39 | 28 | nt | nt | 55* | -2 | 52*
COc1ccc(-c2noc(CNC(=O)c3ccc4c(c3)OCO4)n2)cc1 | 3 | -38 | -16 | 2 | 53* | 0 | 38
CCCCN(C(=O)c1ccc(C)cc1)c1c(N)n(CCC)c(=O)[nH]c1=O | 23 | 15 | -2 | 7 | 53* | 0 | 54*
CCOc1cc(/C=N/Nc2ccccc2Cl)ccc1OCC(=O)O | nt | nt | 21 | 12 | nt | nt | nt
O=C(NCc1cccnc1)/C(=C\c1ccc(-c2ccc(Br)cc2)o1)S(=O)(=O)c1ccccc1 | 35 | 39 | 15 | 30 | 52* | -6 | 63*
CNC[C@H]1Oc2c(NS(=O)(=O)c3ccc(F)cc3)cccc2C(=O)N([C@H](C)CO)C[C@@H]1C | 2 | -1 | -11 | nt | 4 | nt | nt
COc1ccc(C2CC(=O)Oc3cc(C)cc(C)c32)cc1 (stereo unspecified) | -7 | 12 | -34 | nt | 44 | nt | nt
N=c1n(CCO)c2ccccc2n1CCOc1ccccc1 | 3 | -3 | 11 | 5 | 65* | 3 | 2
COc1ccc(C(=S)N2CCN(c3ccccc3C)CC2)cc1 | 32 | 28 | -13 | -4 | 51* | 7 | 40*
Cc1cc(C)cc(NC(=O)C2CCCN2C(=O)Oc2ccccc2)c1 (stereo unspecified) | -18 | 6 | 22 | 6 | 12 | -5 | nt
SMILES | TIM10 inh | tim10-1 inh | PfHsp90 yeast 2 | NALP1 yeast inh | tim23-1 inh | SKKanGAS inh | tim23-1 confirm
COc1ccccc1C(=O)NC(=O)COC(=O)c1cccc(NC(C)=O)c1 | 7 | -2 | -23 | 15 | 5 | -3 | nt
Cc1ccc(C(=O)Nc2ccc3c(c2)C(=O)NC3=O)cc1 | 5 | -3 | 8 | 24 | 1 | -5 | nt
COc1cccc(NC(=S)NNC(=O)c2ccccc2OC(F)F)c1 | 12 | 31 | -4 | 8 | 15 | 1 | nt
COc1ccc2cc(-c3ccccc3)c(=O)oc2c1 | -24 | -12 | 14 | 26 | 28 | -3 | nt
Cn1c(-c2sc3ccccc3c2Cl)n[nH]c1=S | 29 | 27 | -23 | 11 | 52* | 5 | 44*
Cc1csc2nc(O)c(C(=O)NCCCc3ccccc3)c(=O)n12 | 25 | 26 | -46 | nt | 73* | 35 | 53*
CCCC(C)NC(=O)CN(Cc1ccco1)S(=O)(=O)c1ccccc1 (stereo unspecified) | 16 | 22 | 1 | nt | 29 | nt | nt
COC(=O)c1sccc1NC(=O)Nc1cc(C)cc(C)c1 | 24 | 26 | -1 | 3 | 48 | nt | nt
O=C(c1ccccn1)N1CCN(S(=O)(=O)c2ccccc2)CC1 | 9 | 18 | nt | 8 | 6 | -5 | nt
N#Cc1nc(Nc2cc(F)cc(F)c2)c2ncn(CC(F)F)c2n1 | 21 | 20 | 16 | nt | 52* | nt | 36
COc1ccc(C(=O)/C=C/Nc2ccc(S(=O)(=O)Nc3ncccn3)cc2)cc1 | -25 | 5 | nt | 23 | -8 | 5 | nt
Cc1cccc(NC(=O)Cn2c(=O)n3nc(CCn4nc(C)cc4C)nc3c3ccccc32)c1 | 11 | 12 | -2 | 13 | 11 | -4 | nt
CN(C)CCCNC(=O)CC1C[C@H](C(=O)N2CCOCC2)[C@@]2(CCC3CCCC3)c3[nH]c4ccccc4c3CCN2C1=O (stereo partly specified) | 3 | -11 | -22 | nt | -14 | nt | nt
O=C1/C(=C\c2cccs2)N=C(c2cccs2)N1Nc1ccccc1 | 32 | 31 | -11 | -17 | 66* | -10 | 41*
Cc1ccc(C)c(C(=O)COC(=O)c2n[nH]c3ccccc23)c1 | 36 | 23 | -3 | nt | 58* | nt | 49*
COc1ccc2c(c1)[C@H]1[C@H](CO2)[C@H](c2ccccc2)[C@]2(C)C(=O)Nc3ccc(F)cc3C(=O)N12 | 13 | 17 | -12 | nt | 27 | nt | nt
CC(NC(=S)Nc1ccc(F)cc1)c1ccccc1 (stereo unspecified) | 13 | 24 | -4 | -6 | 28 | 5 | nt
Cc1ccc2nc(-c3cc(-c4ccccc4)no3)cn2c1 | 30 | 3 | 0 | nt | 55* | -10 | 47*
S=C(NCCc1ccccc1)NN=C1CCCCCC1 | 36 | 36 | 21 | -24 | 32 | 35 | nt
Cc1ccc(Nc2nc3ccccc3s2)c(C)c1 | 37 | 38 | -15 | 35 | 58* | 6 | 46*
COc1ccc(CN2C(=O)CS/C2=N/N=C/c2cccs2)cc1 | -12 | -10 | 0 | nt | -4 | 13 | nt

Screening results deposited in PubChem by several laboratories.
